Source: PubChem BioAssay
The list is not random: actives were taken first. Their share in the collection is about 1.6%.
KCNQ2 inh: KCNQ2 (rat) channel inhibition; CHO-K1 KCNQ2, FluxOR thallium flux, 20 min; active compounds read low; B-score at 10 µM; actives 1.1% (n = 310,000);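 active = fluorescence ratio B-score at most minus 3 library SDs, with starting brightness B-score within 2 library SDs, cut at about -5.5 in these data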
KCNQ2 pot: KCNQ2 (rat) channel potentiation; O88943; CHO-K1 KCNQ2, FluxOR thallium flux fluorescence; active compounds read high; B-score at 10 µM; actives 0.54% (n = 310,000); AID 2239;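 active = fluorescence ratio B-score at least 3 SD of library B-scores, with initial fluorescence B-score within 3 of them, cut at about 5.3 in these data; same plate scores as AID 2156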;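 also: B-score of peak minus minimum over baseline fluorescence ratio after K+ and Tl+ stimulus; positive B-score means potentiation of KCNQ2 with more thallium influx and brighter signal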
Kir21 conf inh: confirmation of mouse Kir2.1 potassium channel inhibitors; Kir2.1-expressing cells, FluxOR thallium flux fluorescence; active compounds read low; shares compounds with KCNQ2 pot; AID 2032; Tl flux remaining, % of negative control (active compounds read low), % at 10 µM; actives 41% (n = 2,300);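 active = Primary-screen hit whose thallium flux fell at least 3 control SD below untreated wells in both duplicates, with normal baseline fluorescence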;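 also: 0% = blank wells without stimulus and 100% = stimulated no-compound controls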
HEK293 Tl flux: counter-screen for Kir2.1 inhibitors: effect in parental HEK293 cells; shares compounds with KCNQ2 pot; FluxOR thallium flux fluorescence; 0% = unstimulated blank wells; FluxOR signal as % of negative control (100 = no effect), % at 10 µM; actives 19% (n = 2,300); AID 2105;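 active = dye signal at least 3 control SD above or below untreated wells in both duplicates, raw fluorescence within 3, either direction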;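 also: percent is based on the flux ratio of peak minus minimum fluorescence over baseline F0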
CHO-K1 ctr: counter-screen for KCNQ2 potentiators: effect in parental CHO-K1 cells; shares compounds with KCNQ2 pot; FluxOR thallium flux fluorescence; zero = vehicle mean+3SD, 100% = vehicle-minus-blank window; activity increase over 3SD of controls, % at 10 µM; actives 43% (n = 1,200); AID 2282;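 active = signal rise of at least 3 SD above the untreated control mean, in both duplicate wells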;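 also: counter screen of KCNQ2 potentiator hits so any rise reflects channel-independent effects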
KCNQ1 pot spec: tests whether KCNQ2 potentiators also act on human KCNQ1 | shares compounds with KCNQ2 pot | CHO KCNQ1 stable, FluxOR thallium flux fluorescence; beyond 3SD, as % of vehicle-control signal | activation over 3SD threshold, % at 10 µM | actives 28% (n = 1,200);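 active = fluorescence ratio rise of at least 3 SD of vehicle wells above their mean, in both replicate wells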;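 also: 0% = vehicle mean plus 3 SD and 100% = vehicle minus unstimulated blank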
KCNQ2 pot confirm: rat KCNQ2 channel potentiator confirmation; shares compounds with KCNQ2 pot; CHO-KCNQ2 cells, FluxOR thallium flux fluorescence; potentiation, less the hit threshold, % at 10 µM; actives 68% (n = 1,200); AID 2287;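 active = fluorescence ratio rising 3 SD or more over the vehicle control mean in both replicates, plus primary screen hit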;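 also: peak minus minimum thallium fluorescence divided by baseline after K/Tl stimulus; 0% = vehicle mean plus 3 SD and 100% = vehicle minus unstimulated blank difference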
Kir2-1 sel: mouse Kir2.1 off-target activity of KCNQ2 potentiators; actives 2% (n = 1,200); AID 2345; shares compounds with KCNQ2 pot; activity over 3SD threshold, % at 10 µM; HEK293 Kir2.1, FluxOR thallium flux fluorescence;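 active = fluorescence ratio rise of at least 3 SD above the vehicle-control mean, seen in both replicates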;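 also: 0% = vehicle mean plus 3 SD and 100% = vehicle minus no-stimulus blank window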
KCNQ2 W236L MoA: potentiates the retigabine-insensitive rat KCNQ2 W236L mutant channel. shares compounds with KCNQ2 pot. CHO KCNQ2-W236L, automated patch clamp current. current increase over 3SD of negative controls (%), active compounds read high, % at 25 µM. actives 10% (n = 940). AID 2558;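 active = current increase at least 3 SD of the untreated controls above them in both duplicate recordings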
Target sequence (O88943 whole entry W236L, looked up): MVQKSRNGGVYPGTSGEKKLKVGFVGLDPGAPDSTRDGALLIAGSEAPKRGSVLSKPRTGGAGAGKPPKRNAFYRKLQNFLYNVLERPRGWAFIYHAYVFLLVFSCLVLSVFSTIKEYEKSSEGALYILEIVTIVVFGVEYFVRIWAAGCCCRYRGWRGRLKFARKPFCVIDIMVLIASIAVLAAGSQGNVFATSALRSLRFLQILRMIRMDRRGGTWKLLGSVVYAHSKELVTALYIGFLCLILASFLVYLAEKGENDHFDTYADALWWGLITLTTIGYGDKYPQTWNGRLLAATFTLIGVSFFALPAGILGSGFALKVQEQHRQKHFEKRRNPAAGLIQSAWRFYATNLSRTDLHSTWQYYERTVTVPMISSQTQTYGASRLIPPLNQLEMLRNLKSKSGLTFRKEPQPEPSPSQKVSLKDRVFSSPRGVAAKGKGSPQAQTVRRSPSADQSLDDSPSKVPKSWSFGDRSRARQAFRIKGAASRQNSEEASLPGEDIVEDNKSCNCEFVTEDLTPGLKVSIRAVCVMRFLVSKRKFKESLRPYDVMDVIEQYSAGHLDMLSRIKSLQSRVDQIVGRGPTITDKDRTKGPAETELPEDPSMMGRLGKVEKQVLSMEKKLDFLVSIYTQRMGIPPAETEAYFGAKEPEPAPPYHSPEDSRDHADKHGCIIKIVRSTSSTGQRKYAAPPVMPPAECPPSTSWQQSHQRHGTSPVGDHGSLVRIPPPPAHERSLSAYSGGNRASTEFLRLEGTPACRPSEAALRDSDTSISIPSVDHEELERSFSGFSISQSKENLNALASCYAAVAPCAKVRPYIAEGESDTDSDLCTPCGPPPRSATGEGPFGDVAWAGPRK
The depositor's hits bear a star; i = inactive; . = no result given.

SMILES	KCNQ2 inh	KCNQ2 pot	Kir21 conf inh	HEK293 Tl flux	others
Cc1ccccc1CC(=O)NCC1CCCCC1	i	4.23	.	.
COc1ccccc1OCC(=O)Nc1ccccc1C(=O)N1CCCC1	i	0.04	.	.
CCCc1cc(=O)oc2cc(OCC(=O)NC3CCN(Cc4ccccc4)CC3)ccc12	i	0.83	.	.
COc1ccc(-c2cnc3n2CCCCC3)cc1	i	.	.	.
CCOc1ccc2[nH]c(SCC(=O)OC)c([N+](=O)[O-])c2c1	i	.	.	.
CCOC(=O)C(CC(=O)c1ccccc1)CC(=O)c1ccccc1	i	.	.	.
O=C(CCCCn1c(=O)[nH]c2ccsc2c1=O)NCCc1ccccc1	i	1.17	.	.
O=S1(=O)CCOCCCN1Cc1ccccc1Br	i	.	.	.
CCCCOc1ccc(CSC(=N)N)cc1Cl	i	.	27.5%*	i
COC(=O)/C=C1\OC(c2ccccc2)=CC1=O	-12.7*	-12.7	53.5%*	66.0%*
CN[C@@H]1CC[C@H](c2ccc(Cl)c(Cl)c2)c2ccccc21	i	.	47.0%*	i
COc1ccccc1OCC(=O)NC1CCCc2ccccc21 (centres undefined)	i	.	.	.
c1cc(CN2CCCCC2)cc(OCCCNc2nc3ccccc3s2)c1	i	.	25.5%*	i
COc1cc(CNCc2cccc3ccccc23)cc(OC)c1	i	.	.	.
CCCCCN(C(=O)CCC(=O)OCC(=O)Nc1cccc(CC)c1)c1c(N)n(CCCC)c(=O)[nH]c1=O	i	.	.	.
CCN(Cc1ccc(O)cc1)CC1CCCN(CCc2cccc(F)c2)C1 (centres undefined)	i	1.5	.	.
CCC(=O)N1c2ccc(S(=O)(=O)NC3CCCCC3)cc2CC1C (centres undefined)	i	0.04	.	.
Cc1sc2ncnc(SCC(=O)N3CCCCC3)c2c1C	i	2.46	.	.
CCCCC(O)(CCCC)C(=O)NN(C(=O)OC)c1ccccc1	i	.	.	.
O=C(NCc1ccc(Cl)cc1)c1ccccc1Oc1ccccc1	i	8.79*	i	i	CHO-K1 ctr=109.8*;KCNQ1 pot spec=-11.7;KCNQ2 pot confirm=11.8*;Kir2-1 sel=-49.4;KCNQ2 W236L MoA=i
CCOC(=O)c1c(-c2ccccc2)oc2ccc(O)c(CN3CCCC3)c12	i	.	26.0%*	i
O=S(=O)(CC(O)CS(=O)(=O)c1ccc(Cl)cc1)c1ccccc1 (centres undefined)	i	0.4	.	.
CCOC(=O)c1sc(NC(=O)Cc2c(F)cccc2Cl)nc1C	i	.	.	.
CC1(C)Cc2cccc(OCC(=O)NCCOc3ccccc3)c2O1	i	.	.	.
COCCC(=O)N1CCC(Oc2ccc(C(=O)NC(C)CCn3cccn3)cc2)CC1 (centres undefined)	i	1.77	.	.
SMILES	KCNQ2 inh	KCNQ2 pot	Kir21 conf inh	HEK293 Tl flux	others
Nc1c(Cl)cc(C2=NCCn3c2c2ccc(C(F)(F)F)cc2[n+]3[O-])cc1Cl	i	0.28	.	.
Cc1ccc(-n2nnnc2SCC(=O)NC2CCCc3ccccc32)cc1 (centres undefined)	i	.	.	.
CN(CC(=O)Oc1ccc(-c2nnco2)cc1)S(=O)(=O)c1ccc(F)cc1	i	.	.	.
COc1ccc2c(c1OC)C(=O)N(c1ccc(OCc3ccccc3)cc1)C2=O	i	0.84	.	.
COc1cc(CNCCCCO)ccc1OCc1ccccc1F	i	0.1	.	.
COc1ccc(N2CCN(C(=O)CCc3nnc4ccc(N5CCOCC5)nn34)CC2)cc1	i	.	.	.
COc1cc(/C=C/c2cccc[n+]2C)ccc1OCC(=O)Nc1cccc(Cl)c1	i	.	.	.
S=C1N(c2ccccc2)CN(CCN2CCOCC2)CN1c1ccccc1	i	0.64	.	.
N=C1S/C(=C\c2ccc(-c3cccc(Cl)c3)o2)C(=O)N1c1nccs1	i	6.54*	i	i	CHO-K1 ctr=-7.3;KCNQ1 pot spec=-21.6;KCNQ2 pot confirm=6.8*;Kir2-1 sel=-38.9;KCNQ2 W236L MoA=i
Nc1nc(CSc2ccccn2)nc(Nc2ccccc2)n1	i	5.53*	i	i	CHO-K1 ctr=-8.8;KCNQ1 pot spec=-19.8;KCNQ2 pot confirm=-11.4;Kir2-1 sel=-38.9
CC[n+]1c(/C=C/c2ccc(N(C)C)cc2)ccc2ccccc21	-9.31*	-9.31	i	i
O=C(CSc1ccc(Cl)cc1)N1N=CCC1c1ccccc1 (centres undefined)	i	.	66.5%*	i
CCN1C(=O)CSc2ccc(C(=O)NCc3ccc(OC)cc3)cc21	i	0.62	58.0%*	i
NC(=O)c1ccc(CSc2nc3ccccc3s2)cc1	i	0.88	.	.
O=C(CSc1nc2ccc(Nc3nc(N4CCOCC4)nc(N4CCOCC4)n3)cc2s1)Nc1ccccc1F	i	.	.	.
CCOC(=O)N1CC=C2C(C#N)=C(N)C(C#N)(C#N)[C@H](c3cccs3)C2C1 (some centres undefined)	i	.	.	.
Cc1ccc(C)c(Nc2nn3c(=O)c4ccc(C(=O)NCc5cccnc5)cc4nc3s2)c1	i	0.89	.	.
Cc1ccc(CNC(=O)COC(=O)c2cnc(C)cn2)cc1	i	1.94	.	.
Cc1ccc(NC(=O)CSC(N)=O)cc1Cl	i	5.29	i	i	CHO-K1 ctr=-23.5;KCNQ1 pot spec=-21.8;KCNQ2 pot confirm=3.0*;Kir2-1 sel=-41.8;KCNQ2 W236L MoA=i
Cc1ccc(NC(=O)COc2ccccc2C(=O)NCCN(C)C)cc1	i	2.89	.	.
CC(C)(C)OC(=O)N1CCC(c2cc(-c3cccs3)n[nH]2)CC1	i	.	.	.
CCC(C)[C@H](NC(=O)N1CCn2c1nc1ccccc12)C(=O)NCCc1ccc(OC)c(OC)c1 (some centres undefined)	i	0.2	.	.
Cc1ccc(C(C)C)c(OCC(O)CN(C)Cc2ccccc2)c1 (centres undefined)	i	.	20.0%*	i
